The supplement of paper PMC6089552
Among all 3,200 compounds or so, about 300 (9.4%) showed activity. This is one part of a sample in which actives are shown more often than they occur.

Tested on: A673/TR/shEF
Assay: cell viability (LOESS-normalised, relative to median of negative controls) (log2 ratio); higher = more viable cells (less compound effect), active = hit call of the paper (over 3 MAD below the median)
Conditions: treatment time: 72 h
Outline: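 Viability of A673/TR/shEF Ewing sarcoma cells was determined by CellTiter-Glo luminescence. The cells, at 1,500 per well in 384-well plates, were grown with or without doxycycline from 24 h before compound addition to switch on EWS-FLI1 shRNA knockdown, then exposed for three days to library compounds at two or more concentrations or to DMSO controls. Signals were LOESS-corrected plate by plate, normalised to the negative-control median and log2-transformed.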

[1] = 0.25 µM, library screen: screen1, EWS-FLI1 expression: high (no doxycycline)
[2] = 0.25 µM, library screen: screen1, EWS-FLI1 expression: low (doxycycline-induced shRNA knockdown)
[3] = 2.5 µM, library screen: screen1, EWS-FLI1 expression: high (no doxycycline)
[4] = 2.5 µM, library screen: screen1, EWS-FLI1 expression: low (doxycycline-induced shRNA knockdown)
[5] = 0.025 µM, library screen: screen1, EWS-FLI1 expression: high (no doxycycline)
[6] = 0.025 µM, library screen: screen1, EWS-FLI1 expression: low (doxycycline-induced shRNA knockdown)
[7] = 0.25 µM, library screen: screen2, EWS-FLI1 expression: high (no doxycycline)
[8] = 0.25 µM, library screen: screen2, EWS-FLI1 expression: low (doxycycline-induced shRNA knockdown)
[9] = 2.5 µM, library screen: screen2, EWS-FLI1 expression: high (no doxycycline)
[10] = 2.5 µM, library screen: screen2, EWS-FLI1 expression: low (doxycycline-induced shRNA knockdown)
[11] = 25 µM, library screen: screen1, EWS-FLI1 expression: high (no doxycycline)
[12] = 25 µM, library screen: screen1, EWS-FLI1 expression: low (doxycycline-induced shRNA knockdown)
[13] = 0.103 µM, library screen: screen3, EWS-FLI1 expression: high (no doxycycline)
[14] = 0.103 µM, library screen: screen3, EWS-FLI1 expression: low (doxycycline-induced shRNA knockdown)
[15] = 0.308 µM, library screen: screen3, EWS-FLI1 expression: high (no doxycycline)
[16] = 0.308 µM, library screen: screen3, EWS-FLI1 expression: low (doxycycline-induced shRNA knockdown)
[17] = 0.926 µM, library screen: screen3, EWS-FLI1 expression: high (no doxycycline)
[18] = 0.926 µM, library screen: screen3, EWS-FLI1 expression: low (doxycycline-induced shRNA knockdown)
[19] = 2.8 µM, library screen: screen3, EWS-FLI1 expression: high (no doxycycline)
[20] = 2.8 µM, library screen: screen3, EWS-FLI1 expression: low (doxycycline-induced shRNA knockdown)
[21] = 8.3 µM, library screen: screen3, EWS-FLI1 expression: high (no doxycycline)
[22] = 8.3 µM, library screen: screen3, EWS-FLI1 expression: low (doxycycline-induced shRNA knockdown)
[23] = 25 µM, library screen: screen3, EWS-FLI1 expression: high (no doxycycline)
[24] = 25 µM, library screen: screen3, EWS-FLI1 expression: low (doxycycline-induced shRNA knockdown)

Measured: cell viability (log2)

O=C(O)c1cc2ccccc2[nH]1
inactive: [1] 0.123 | [2] 0.0929 | [3] 0.0969 | [4] 0.132

O=C(O)c1cc2cc(Cl)ccc2[nH]1
inactive: [1] 0.0631 | [2] -0.00653 | [3] 0.106 | [4] 0.0362

Cn1cnnc1SCC(=O)N1c2ccccc2CCc2ccccc21
inactive: [1] 0.0935 | [2] 0.0627 | [3] 0.0921 | [4] 0.0613

N#C/C(=C\c1ccc(O)c(O)c1)C(=O)Nc1ccccc1
inactive: [5] 0.188 | [6] -0.0571 | [1] 0.155 | [2] 0.0428 | [7] 0.0861 | [8] 0.0194 | [4] 0.0541 | [9] 0.105 | [10] 0.00853 | [12] 0.0298
active: [3] -0.16 | [11] -0.692

N#C/C(=C\c1ccc(O)c(O)c1)C(=O)NCCCc1ccccc1
inactive: [7] 0.175 | [8] 0.0501 | [9] 0.049 | [10] 0.115

N#C/C(=C\c1ccc(O)c(O)c1)C(=O)NCc1ccccc1
inactive: [5] 0.245 | [6] 0.0652 | [1] 0.23 | [2] 0.104 | [7] 0.0885 | [8] 0.0797 | [9] 0.253 | [10] 0.0805 | [12] -0.0381
active: [3] -0.573 | [4] -0.157 | [11] -0.423

N#C/C(=C\c1ccc(O)c(O)c1)C(=O)NCCc1ccccc1
inactive: [7] 0.142 | [8] 0.0983 | [9] 0.163 | [10] 0.0697

C[C@@H](NC(=O)/C(C#N)=C/c1ccc(O)c(O)c1)c1ccccc1
inactive: [7] 0.139 | [8] -0.0177 | [9] 0.152 | [10] 0.00798

C[C@H](NC(=O)/C(C#N)=C/c1ccc(O)c(O)c1)c1ccccc1
inactive: [7] 0.133 | [8] 0.0775 | [9] 0.118 | [10] 0.0876

O=C(O)c1cc([N+](=O)[O-])ccc1NCCCc1ccccc1
inactive: [1] 0.00351 | [2] 0.0513 | [7] 0.0917 | [8] 0.092 | [3] -0.0108 | [4] 0.0086 | [9] 0.0503 | [10] 0.0316

CC(C)c1cc(/C=C(\C#N)C(=O)NCCCc2ccccc2)cc(C(C)C)c1O
active: [3] -0.147 | [11] -0.351
inactive: [5] 0.249 | [6] 0.00192 | [1] 0.255 | [2] -0.0227 | [4] 0.113 | [12] 0.147

O=C(O)Cc1ccc(O)c(O)c1
inactive: [7] 0.133 | [8] -0.00472 | [9] 0.0419 | [10] 0.108

CC(=O)O[C@H]1CC[C@@]2(C)C(CC[C@]3(C)C2C(=O)C=C2C4[C@@H](C)[C@H](C)CC[C@]4(C(=O)O)CC[C@]23C)C1(C)C (stereo partly specified)
inactive: [1] 0.0834 | [2] -0.0467 | [3] 0.137 | [4] -0.0143

Cc1nnc(SCC(=O)N2c3cc(C)c(C)cc3-c3c(ssc3=S)C2(C)C)s1
inactive: [1] 0.0437 | [2] 0.1 | [3] 0.106 | [4] 0.371

COc1cc(CN2CCN(Cc3ccccc3Br)CC2)cc(OC)c1OC
inactive: [1] 0.141 | [2] 0.0128 | [3] 0.124 | [4] -0.0338

COCCCN1C(=O)C(=Cc2sccc2C)SC1=S
inactive: [1] 0.112 | [2] 0.0557 | [3] 0.117 | [4] -0.0013

CC1=C(C(=O)Nc2ccccc2Cl)C(c2ccc(F)cc2)NC(=S)N1 (stereo unspecified)
inactive: [1] 0.0751 | [2] -0.00334 | [3] 0.0684 | [4] -0.0806

CC(=O)CCC(=O)O
inactive: [1] 0.109 | [2] -0.0377 | [3] 0.149 | [4] 0.116

Nc1ccccc1C(=O)CC(N)C(=O)O (stereo unspecified)
inactive: [1] 0.119 | [2] 0.0475 | [3] 0.0296 | [4] 0.178

Clc1ccc(CSC(Cn2ccnc2)c2ccc(Cl)cc2Cl)cc1 (stereo unspecified)
inactive: [1] 0.0547 | [2] -0.0713 | [3] 0.0724 | [4] -0.143

Clc1ccc(COC(Cn2ccnc2)c2ccc(Cl)cc2Cl)cc1 (stereo unspecified)
active: [23] -0.429
inactive: [13] -0.00584 | [14] 0.0214 | [1] 0.00613 | [2] -0.0476 | [15] 0.00202 | [16] -0.00564 | [17] 0.0175 | [18] 0.0368 | [3] 0.0561 | [4] 0.0348 | [19] -0.113 | [20] 0.0131 | [21] -0.0802 | [22] 0.0353 | [24] -0.0458

Clc1ccc(COC(Cn2ccnc2)c2ccc(Cl)cc2Cl)c(Cl)c1 (stereo unspecified)
inactive: [13] 0.0363 | [14] 0.054 | [1] 0.11 | [2] -0.0145 | [15] 0.0264 | [16] 0.0988 | [17] 0.0504 | [18] 0.0737 | [3] 0.143 | [4] 0.0636 | [19] 0.00663 | [20] 0.0754 | [21] -0.0261 | [22] 0.0596 | [23] -0.0834 | [24] 0.0583
